In experiment [1] the target is T1, Muscle, skeletal receptor tyrosine-protein kinase (Homo sapiens) (UniProt O15146).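 Note: reported value is the mean percent inhibition of MuSK kinase.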
T1 sequence (whole entry): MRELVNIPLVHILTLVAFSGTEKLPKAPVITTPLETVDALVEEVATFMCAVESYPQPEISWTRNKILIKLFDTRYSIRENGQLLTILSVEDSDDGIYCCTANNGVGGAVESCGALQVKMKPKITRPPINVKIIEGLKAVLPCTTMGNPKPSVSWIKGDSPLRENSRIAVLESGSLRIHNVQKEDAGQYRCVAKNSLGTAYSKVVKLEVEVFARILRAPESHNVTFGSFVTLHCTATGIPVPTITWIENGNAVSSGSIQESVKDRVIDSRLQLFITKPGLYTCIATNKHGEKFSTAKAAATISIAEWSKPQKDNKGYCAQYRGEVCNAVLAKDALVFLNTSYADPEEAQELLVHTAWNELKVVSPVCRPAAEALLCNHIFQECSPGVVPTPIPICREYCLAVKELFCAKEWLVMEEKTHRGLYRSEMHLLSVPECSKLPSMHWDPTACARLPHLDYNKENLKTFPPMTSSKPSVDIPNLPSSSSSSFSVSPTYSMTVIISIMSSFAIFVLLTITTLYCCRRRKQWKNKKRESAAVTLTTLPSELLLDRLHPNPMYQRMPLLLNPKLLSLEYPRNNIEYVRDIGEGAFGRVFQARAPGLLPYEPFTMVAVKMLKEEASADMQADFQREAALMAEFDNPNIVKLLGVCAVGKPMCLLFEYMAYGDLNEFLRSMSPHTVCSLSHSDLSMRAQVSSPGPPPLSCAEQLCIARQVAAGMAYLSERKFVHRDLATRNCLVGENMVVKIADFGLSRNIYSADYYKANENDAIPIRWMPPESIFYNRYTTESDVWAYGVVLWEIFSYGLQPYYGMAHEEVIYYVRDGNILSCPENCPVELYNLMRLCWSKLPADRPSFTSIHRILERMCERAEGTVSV
To be noted: at 1 µM.

The target of experiment [2] is Platelet-derived growth factor receptor alpha (Homo sapiens) (UniProt P16234). The settings on record: at 0.1 µM.
Sequence of Platelet-derived growth factor receptor alpha (Homo sapiens) (P16234 whole entry): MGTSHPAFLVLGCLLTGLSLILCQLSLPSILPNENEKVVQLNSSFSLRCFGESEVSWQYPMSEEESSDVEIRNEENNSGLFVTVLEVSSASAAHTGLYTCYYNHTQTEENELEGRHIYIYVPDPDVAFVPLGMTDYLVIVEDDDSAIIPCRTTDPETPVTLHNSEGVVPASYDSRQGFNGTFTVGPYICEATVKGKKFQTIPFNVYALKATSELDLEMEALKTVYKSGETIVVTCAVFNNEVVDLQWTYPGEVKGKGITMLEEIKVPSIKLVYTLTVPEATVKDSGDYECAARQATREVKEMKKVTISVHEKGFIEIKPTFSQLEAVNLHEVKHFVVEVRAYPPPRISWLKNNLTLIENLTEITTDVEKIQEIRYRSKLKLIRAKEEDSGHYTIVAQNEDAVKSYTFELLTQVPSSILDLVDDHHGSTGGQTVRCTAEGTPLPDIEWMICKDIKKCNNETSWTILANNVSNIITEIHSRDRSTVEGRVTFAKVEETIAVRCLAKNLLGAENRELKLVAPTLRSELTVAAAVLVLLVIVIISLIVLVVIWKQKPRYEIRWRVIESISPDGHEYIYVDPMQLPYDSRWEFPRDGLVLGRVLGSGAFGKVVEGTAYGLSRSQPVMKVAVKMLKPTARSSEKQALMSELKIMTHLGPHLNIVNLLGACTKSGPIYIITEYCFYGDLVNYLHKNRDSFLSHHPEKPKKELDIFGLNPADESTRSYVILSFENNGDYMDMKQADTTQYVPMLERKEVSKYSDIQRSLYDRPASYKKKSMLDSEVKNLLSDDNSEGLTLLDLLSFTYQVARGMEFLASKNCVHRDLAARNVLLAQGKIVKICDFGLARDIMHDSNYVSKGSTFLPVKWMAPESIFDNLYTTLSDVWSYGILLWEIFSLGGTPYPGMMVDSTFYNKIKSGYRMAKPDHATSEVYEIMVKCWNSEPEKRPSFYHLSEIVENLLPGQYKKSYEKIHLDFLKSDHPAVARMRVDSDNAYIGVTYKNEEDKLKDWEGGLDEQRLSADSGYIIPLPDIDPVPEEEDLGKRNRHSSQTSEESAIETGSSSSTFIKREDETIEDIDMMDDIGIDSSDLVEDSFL
Experiment [3] shares this target. To be noted: at 1 µM.
The subject of experiment [4] is Platelet-derived growth factor receptor alpha (Homo sapiens), P16234 [D842V]. To be noted: at 0.1 µM.
Experiment [5] shares this test system. To be noted: at 1 µM.
Experiment [6] has as its system Platelet-derived growth factor receptor alpha (Homo sapiens), P16234 [T674I]. The settings on record: at 0.1 µM.
Experiment [7] has the same test system. To be noted: at 1 µM.
Experiment [8] deals with Platelet-derived growth factor receptor alpha (Homo sapiens), P16234 [V561D]. To be noted: at 0.1 µM.
Experiment [9] shares this test system. To be noted: at 1 µM.
Experiment [10] has as its target Platelet-derived growth factor receptor beta (Homo sapiens) (UniProt P09619). To be noted: at 0.1 µM.
The target is the same in experiment [11]. The settings on record: at 1 µM.
Experiment [12] addresses Tyrosine-protein kinase FRK (Homo sapiens) (UniProt P42685). The settings on record: at 0.1 µM.
For experiment [13] the target is unchanged. To be noted: at 1 µM.
In experiment [14] the target is Protein-tyrosine kinase 2-beta (Homo sapiens) (UniProt Q14289). The settings on record: at 0.1 µM.
The target is the same in experiment [15]. To be noted: at 1 µM.
Experiment [16] deals with Proto-oncogene tyrosine-protein kinase receptor Ret (Homo sapiens) (UniProt P07949). To be noted: at 0.1 µM.
For experiment [17] the target is unchanged. To be noted: at 1 µM.
For experiment [18], the system named is Proto-oncogene tyrosine-protein kinase receptor Ret (Homo sapiens), P07949 [V804L]. The settings on record: at 0.1 µM.
Experiment [19] shares this test system. To be noted: at 1 µM.
In experiment [20] the test system is Proto-oncogene tyrosine-protein kinase receptor Ret (Homo sapiens), P07949 [Y791F]. The settings on record: at 0.1 µM.

Consider seven molecules from ChEMBL document CHEMBL1961873, “Compounds: GSK PKIS; Assays: Nanosyn kinase panel” (2012).

Structures are written as SMILES.

Sequence of Platelet-derived growth factor receptor beta (Homo sapiens) (P09619 whole entry): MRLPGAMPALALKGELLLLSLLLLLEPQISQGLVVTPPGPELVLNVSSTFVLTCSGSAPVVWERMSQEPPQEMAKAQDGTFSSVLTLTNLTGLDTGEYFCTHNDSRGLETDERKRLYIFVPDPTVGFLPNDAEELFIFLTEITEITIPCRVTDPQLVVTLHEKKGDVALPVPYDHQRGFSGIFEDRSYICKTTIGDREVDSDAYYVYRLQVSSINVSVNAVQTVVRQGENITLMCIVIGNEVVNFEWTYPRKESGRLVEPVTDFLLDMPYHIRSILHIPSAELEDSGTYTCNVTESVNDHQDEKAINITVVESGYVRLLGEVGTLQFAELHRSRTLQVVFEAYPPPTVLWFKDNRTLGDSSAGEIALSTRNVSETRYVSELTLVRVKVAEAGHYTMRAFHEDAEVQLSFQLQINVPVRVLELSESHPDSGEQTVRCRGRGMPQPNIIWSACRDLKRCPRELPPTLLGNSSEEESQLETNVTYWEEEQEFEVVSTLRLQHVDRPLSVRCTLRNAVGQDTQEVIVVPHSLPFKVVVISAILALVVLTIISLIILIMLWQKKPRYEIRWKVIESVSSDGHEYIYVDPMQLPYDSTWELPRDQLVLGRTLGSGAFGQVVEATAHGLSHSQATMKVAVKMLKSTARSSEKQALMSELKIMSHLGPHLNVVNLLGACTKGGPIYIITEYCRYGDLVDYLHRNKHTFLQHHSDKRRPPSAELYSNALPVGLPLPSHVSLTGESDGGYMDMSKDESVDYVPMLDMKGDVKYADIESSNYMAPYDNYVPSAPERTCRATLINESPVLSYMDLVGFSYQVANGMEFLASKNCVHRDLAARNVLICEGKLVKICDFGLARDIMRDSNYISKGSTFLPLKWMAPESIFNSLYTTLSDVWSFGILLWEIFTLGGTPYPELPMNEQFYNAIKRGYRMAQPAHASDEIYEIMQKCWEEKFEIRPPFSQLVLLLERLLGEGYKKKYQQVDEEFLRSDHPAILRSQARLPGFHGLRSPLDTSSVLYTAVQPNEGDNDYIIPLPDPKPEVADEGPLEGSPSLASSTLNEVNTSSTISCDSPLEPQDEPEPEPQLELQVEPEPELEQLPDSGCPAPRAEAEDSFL
Sequence of Platelet-derived growth factor receptor alpha (Homo sapiens), P16234 [D842V] (P16234 whole entry D842V): as the sequence (P16234 whole entry) above, with D842V counted along it
Sequence of Platelet-derived growth factor receptor alpha (Homo sapiens), P16234 [T674I] (P16234 whole entry T674I): as the sequence (P16234 whole entry) above, with T674I counted along it
Sequence of Tyrosine-protein kinase FRK (Homo sapiens) (P42685 whole entry): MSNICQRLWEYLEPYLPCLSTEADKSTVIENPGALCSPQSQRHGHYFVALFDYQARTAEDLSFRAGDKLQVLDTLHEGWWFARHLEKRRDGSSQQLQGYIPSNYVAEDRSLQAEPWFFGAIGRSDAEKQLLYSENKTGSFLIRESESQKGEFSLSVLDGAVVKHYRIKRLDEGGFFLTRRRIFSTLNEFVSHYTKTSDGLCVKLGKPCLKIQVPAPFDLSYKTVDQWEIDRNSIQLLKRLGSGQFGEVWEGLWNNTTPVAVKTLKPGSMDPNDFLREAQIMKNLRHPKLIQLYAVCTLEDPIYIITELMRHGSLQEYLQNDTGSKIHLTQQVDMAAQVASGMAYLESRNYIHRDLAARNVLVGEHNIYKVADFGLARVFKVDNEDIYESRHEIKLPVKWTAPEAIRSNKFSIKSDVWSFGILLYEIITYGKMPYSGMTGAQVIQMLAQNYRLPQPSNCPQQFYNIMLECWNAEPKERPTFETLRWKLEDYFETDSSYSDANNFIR

Take `CCn1c(-c2nonc2N)nc2ccncc21`: the inhibition stood at 1.96% in experiment [1]; 8.83% in experiment [2]; 7.48% in [3]; 0.54% in experiment [4]; 1.96% in experiment [5]; 2.72% in [6]. For the same molecule, the inhibition in [7] turned out to be 1.31%; in experiment [8], 2.31%; in experiment [9], 3.59%; in experiment [10], 0.36%; in [11], 5.63%; in experiment [12], 0.98%. For the same molecule, the inhibition in experiment [13] amounted to 0.17%; in experiment [14] it was 3.23%; in experiment [15] it was 7.52%; in [16] it was 2.99%; in [17] it was 5.58%; in experiment [18] it was 4.69%. The inhibition in experiment [19] was -1.85%; in experiment [20] it was 1.52%.

Regarding `CC(C)=Cc1cccc2c1/C(=N/Nc1ccc(S(N)(=O)=O)cc1)C(=O)N2`, the inhibition is 36.3% in experiment [1]; 20.3% in experiment [2]; 64.9% in experiment [3]; 12.2% in experiment [4]; 58.5% in experiment [5]; 7.43% in experiment [6]. Besides, the inhibition in [7] is 46.5%; in experiment [8] it was 15%; in experiment [9], 62.5%; in experiment [10], 17.4%; in experiment [11] it was 62.6%; in [12] it was 1.44%. Besides, the inhibition came to 5.49% in experiment [13]; 3.24% in [14]; 27.5% in [15]; 14.8% in experiment [16]; 60.7% in experiment [17]; 16.4% in experiment [18]. In addition, the results for the inhibition in [19] and in experiment [20] were 67.4% and 6.44%, respectively.

In the case of `O=C1NC(=O)C(c2cccc(Cl)c2)=C1Nc1ccc(O)c(Cl)c1`, the inhibition is 2.41% in experiment [1]; 6.23% in experiment [2]; 15.1% in experiment [3]; 4.44% in experiment [4]; 6.47% in [5]; 1.04% in experiment [6]. For the same molecule, the inhibition in experiment [7] is 1.36%; in experiment [8] it was 2.63%; in experiment [9], 9.34%; in experiment [10] it was 0.85%; in experiment [11], 11.5%; in experiment [12], -0.47%. Besides, the inhibition in experiment [13] was 1.74%; in [14] it was 1%; in experiment [15] it was 9.11%; in [16], 3.31%; in [17], 7.66%; in experiment [18], -0.49%. Besides, the inhibition in [19] was 0.64%; in experiment [20] it was 2.27%.

Take `Cc1nnc(-c2ccc(C)c(-c3ccc(C(=O)Nc4cccc(C#N)c4)cc3)c2)o1`: the inhibition in experiment [1] stood at 2.91%; in [2], 7.61%; in experiment [3], 15.8%; in experiment [4] it was 0.78%; in experiment [5], 2.5%; in [6] it was 3.31%. In addition, the inhibition turned out to be 6.79% in [7]; 3.46% in experiment [8]; 5.28% in [9]; 6.49% in experiment [10]; 10.9% in [11]; 2.05% in [12]. Further, the inhibition in experiment [13] was 2.02%; in [14], 4.97%; in [15], 6.48%; in experiment [16], 7.9%; in experiment [17] it was 12.9%; in experiment [18] it was 4.42%. Also, the inhibition is 8.03% in experiment [19] and 4.58% in experiment [20].

For `Nc1nc(-c2ccc3c(c2)C(=Cc2cc(Br)c(O)c(Br)c2)C(=O)N3)cs1`, the inhibition in [1] is 2.75%; in experiment [2], 2.1%; in [3] it was 5.96%; in [4] it was 0.96%; in experiment [5] it was 2.21%; in [6] it was 0.36%. Besides, the inhibition is -0.01% in experiment [7]; 2.02% in experiment [8]; 2.58% in [9]; 1.75% in [10]; 7.52% in experiment [11]; 0.6% in [12]. For the same molecule, the inhibition in experiment [13] is 3.29%; in [14], -1.15%; in experiment [15] it was 6.43%; in experiment [16] it was 7.13%; in experiment [17], 12.3%; in [18], 1.75%. Besides, the inhibition amounted to 9.79% in [19] and 3.97% in experiment [20].

As for `O=C1NC(=O)C(N2CCc3ccccc32)=C1c1ccc(Cl)cc1`, the inhibition in experiment [1] worked out at 3.86%; in experiment [2], 13.4%; in experiment [3], 15.4%; in [4] it was 3.39%; in experiment [5] it was 6.57%; in experiment [6] it was 10.4%. Besides, the inhibition came to 7.21% in experiment [7]; 3.93% in experiment [8]; 6.68% in experiment [9]; 8.69% in experiment [11]; 2.55% in experiment [12]; 3.4% in [13]. Also, the inhibition in [14] stood at 8.33%; in experiment [15], 7.03%; in experiment [16] it was 2.35%; in experiment [17] it was 10.1%; in experiment [18], 7.17%; in experiment [19], 9.11%. Further, the inhibition in experiment [20] was found to be 11.4%.

For the molecule `Cc1cc(O)cc(C)c1/C=C/c1cncc(-c2nn[nH]n2)c1`, the inhibition in experiment [1] was 2.94%; in experiment [2], 10.7%; in [3], 50.9%; in experiment [4], 2.87%; in [5], 22.2%; in experiment [6], 7.51%. Also, the inhibition in experiment [7] amounted to 5.59%; in experiment [8], 12.1%; in [9], 59.3%; in [10], 9.66%; in experiment [11] it was 49.5%; in experiment [12] it was 6.95%. Further, the inhibition in experiment [13] worked out at 33.8%; in experiment [14], 12.8%; in experiment [15] it was 12.1%; in experiment [16], 1.14%; in experiment [17], 9.47%; in experiment [18], 8.88%. The values for the inhibition in experiment [19] and in experiment [20] were 9.42% and 3.32%, respectively.
